Records with an inconclusive call do not appear. A call without a number means that no potency is given here. Active and inactive are the calls of the source. Calls come from the whole dose curve; as a rule, active = well fitted inhibition curve with a large enough effect; inconclusive = small, poorly fitted or top-dose-only effect; inactive = no such curve, though single readings can be large or run the other way. *1 amine or outer side, *2 acyl side, *3 side chain or, on linkers, in order; H or OH if unused. Where a SMILES comes first, the peptide text is derived from it. [ ]: non-standard residue; d: D form. Ala(indol-2-yl) = N[C@@H](Cc1cc2ccccc2[nH]1)C(=O)O; X5 = CC(CC(O[*:1])C(=O)[*:2])C(=O)O; NMeV = CN[CH](C(=O)O)C(C)C; NMeA = CN[CH](C)C(=O)O; Aib = CC(C)(N)C(=O)O; βAla = NCCC(=O)O
tested on: Zika virus NS2B-NS3 protease (unlinked complex); assay: Primary screen GU Rhodamine qHTS for Zika virus inhibitors: Unlinked NS2B-NS3 protease assay (AID 1347159); conditions: Recombinant ZIKV NS2B-NS3 protease, Rhodamine110 substrate fluorescence; series mostly up to 107 µM; note: nearly all actives have a fitted effect of over 60% in size
Text: Avindra Nath, Ph.D., National Institute of Neurological Disorders and Stroke (NINDS), Bethesda, MD
Radhakrishnan Padmanabhan, Ph.D., Georgetown University (GU), Washington D.C.
Zika Virus causes congenital defects, including microcephaly and is associated with Guillain-Barre syndrome, eningoencephalitis and myelitis in infected adult. […] Using a target-based approach, we hope to establish a screening paradigm to uncover novel, cell-active NS2B-NS3 protease (Zika Virus) specific inhibitors from NCATS' collection of small molecules using qHTS.
Four assay panel was created to identify potential Zika Virus inhibitors. Namely, (1) GU unlinked NS2B-NS3 AMC tagged protease qHTS, (2) GU unlinked NS2B-NS3 Rhodamine tagged protease qHTS, (3) NINDS linked NS2B-NS3 AMC tagged protease qHTS, (4) NINDS linked NS2B-NS3 Rhodamine tagged protease qHTS. Active compounds were re-acquired and re-screened to confirm inhibition. Inhibitors were further screened against various confirmatory and counterscreens in dose response format.
Early Translation Branch (ETB)
National Center for Advancing Translational Sciences (NCATS), Rockville, MD
National Institute of Health (NIH), Bethesda, Maryland
Padmanabhan lab provided the NS2B hydrophilic domain and NS3 protease domain in a noncovalent complex used for the unlinked assay. Control compound aprotinin is obtained from Thermo Scientific (#78432; Waltham, Massachusetts). Rhodamine110 substrate ([N-Cbz]-Nle-Lys-Arg-Arg-Rhod110-Arg-Arg-Lys-Nle-[N-Cbz]) was purchased from either Genscript or Bachem.
1536-well Protease (Rhodamine110 Substrate) Assay:
Briefly, 3 microL of enzyme (25 nM final concentration), in assay buffer (10 mM Tris-HCl pH 8.0 with 0.01% Tween 20) were dispensed into a 1,536-well solid-bottom black plate (Greiner Bio One, Monroe, NC). Twenty-three nL of compounds (final concentration range 7.28 nM to 114 microM) or control Aprotinin (final concentration range 3.47 nM to 114 microM) were transferred via Wako Pin-tool (Wako Automation, Richmond, VA). Samples were incubated (room temperature, protected from light) for 15 minutes followed by a 1 microL Rhodamine110 substrate addition (1.5 microM final concentration). Plates were then immediately read on a ViewLux High-throughput CCD imager (PerkinElmer, Waltham, MA) equipped with FITC fluorescence optics (480(20) nm excitation, 540(25) nm emission), then incubated (room temperature, protected from light) for 15 minutes (~15% conversion). The change in fluorescence intensity over the 15-minute reaction period was normalized against no-inhibitor and no-enzyme controls and the resulting percent inhibition data were fitted to a 4-parameter Hill equation. Aprotinin was used as intraplate control.
Potency is the fitted concentration of half-maximal effect.

**Q.** Which Potency does the source give for `c1ccc([C@@H]2C[C@H]2NC2CCNCC2)cc1` here?
**A.** inactive

**Q.** How did the Potency turn out when `Cc1ccc(Cn2nc(C(=O)N[C@@H]3C(C)(C)[C@@H]4CC[C@@]3(C)C4)cc2-c2ccc(Cl)c(C)c2)cc1` was run?
**A.** inactive

**Q.** How did the Potency turn out when `CC1=CC2/C=C(\C)CCC(O)C(O)C(O)CC(=O)C23C(=O)NC(CC(C)C)C3C1C` (stereo not given) was run?
**A.** inactive

**Q.** `C=C1CC[C@H]2[C@@H](/C=C(\C)C(=O)[C@@]3(OC(C)=O)C[C@H](C)[C@H](OC(=O)c4ccccc4)[C@@H]3[C@H]1OC(C)=O)C2(C)C` was tested. Which Potency did it give?
**A.** inactive

**Q.** How did the Potency turn out when `COC1CC(O[C@H]2CC[C@@]3(C)C(CCC4C3CC[C@]3(C)C(C5=CC(=O)OC5)CCC43O)C2)OC(C)C1OC1OC(COC2OC(CO)C(O)C(O)C2O)C(O)C(O)C1O` (stereo not given in full) was run?
**A.** inactive

**Q.** With `CC1=CC2/C=C(\C)CCC(O)C(O)/C=C/C(=O)C23C(=O)NC(CC(C)C)C3C1C` (stereo not given) as the compound, how does the Potency read?
**A.** inactive

**Q.** With `C/C=C(\C)C(=O)O[C@H]1CC2C(=C1C)[C@H]1OC(=O)[C@](C)(O)[C@]1(O)[C@H](OC(=O)CCC)C[C@@]2(C)OC(C)=O` (stereo not given in full) as the compound, how does the Potency read?
**A.** inactive

**Q.** For `C[C@]12CC[C@H](O[C@@H]3O[C@H](CO)[C@@H](O)[C@H](O)[C@H]3O)CC1=CC[C@@H]1C2CC[C@]2(C)[C@@H](C3=CC(=O)OC3)CC[C@]12O` (stereo not given in full), which Potency is on record?
**A.** inactive

**Q.** `C=C(C)[C@@]12O[C@@H]1[C@@]1(C)C(=C[C@H]2O)CC[C@@H](O)[C@@H]1C` was tested. Which Potency did it give?
**A.** inactive

**Q.** For `C/C=C1/CN2CC[C@]34C(=Nc5ccccc53)[C@@H]2C[C@@H]1[C@H]4C(=O)OC`, which Potency is on record?
**A.** inactive

**Q.** `CC(=O)O[C@@H]1[C@H]2CC[C@H]3[C@@](C)(O)[C@@H]4C[C@H](O)C(C)(C)[C@@]4(O)[C@H](O)C[C@@]13C[C@@]2(C)O` was tested. Which Potency did it give?
**A.** inactive

**Q.** For `C[C@H]1C/C=C/[C@H]2[C@@H]3O[C@]3(C)[C@@H](C)[C@H]3[C@H](Cc4ccccc4)NC(=O)[C@]32OC(=O)O/C=C/[C@@](C)(O)C1=O`, which Potency is on record?
**A.** inactive

**Q.** `N#Cc1cn([C@@H]2O[C@H](CO)[C@H](O)[C@@H]2O)c2ncnc(N)c12` was tested. Which Potency did it give?
**A.** inactive

**Q.** With `Cc1ccccc1C1=CCN(C)CC1` as the compound, how does the Potency read?
**A.** inactive

**Q.** How did the Potency turn out when `O=C1CN=C(c2cccc(Br)c2)c2oc3ccccc3c2N1` was run?
**A.** inactive

**Q.** With `N#CC(O[C@@H]1O[C@H](CO)[C@@H](O)[C@H](O)[C@H]1O)c1ccccc1` (stereo not given in full) as the compound, how does the Potency read?
**A.** inactive

**Q.** For `COC1(C[S@@](=O)c2ccccc2)CCN(CCc2c[nH]c3ccc(F)cc23)CC1`, which Potency is on record?
**A.** inactive

**Q.** Which Potency does the source give for `Cc1c(N2C(=O)[C@@H]3[C@H](O)CCN3C2=O)ccc(C#N)c1Cl` here?
**A.** inactive

**Q.** With `COC1C(O)C(C)OC(OC2C(CO)O[C@@H](O[C@@H]3CC4CCC5C(CC[C@]6(C)[C@@H](C7=CC(=O)OC7)CC[C@]56O)[C@@]4(C)[C@H](OC(C)=O)C3)C(O)C2O)C1O` (stereo not given in full) as the compound, how does the Potency read?
**A.** inactive

**Q.** How did the Potency turn out when `COCC(C(=O)OC1CC2CCC(C1)N2C)c1ccccc1` (stereo not given) was run?
**A.** inactive

**Q.** `C[C@]12CC[C@H](OC3OC(CO)C(O)C(O)C3OC3OC(CO)C(O)C(O)C3O)C[C@@H]1CC[C@@H]1C2CC[C@]2(C)[C@@H](C3=CC(=O)OC3)CC[C@]12O` (stereo not given in full) was tested. Which Potency did it give?
**A.** inactive

**Q.** Which Potency does the source give for `C[C@@H]1CCC/C=C/[C@H]2C[C@@H](O)C[C@@H]2[C@@H](O)/C=C/C(=O)O1` here?
**A.** inactive

**Q.** How did the Potency turn out when `CN1CCc2cc3c(cc2C1C1OC(=O)c2c1ccc1c2OCO1)OCO3` (stereo not given) was run?
**A.** inactive

**Q.** For `C[C@]12CC[C@H](O)C[C@@H]1CC[C@@H]1[C@@H]2CC[C@]2(C)[C@@H](C3=CC(=O)OC3)CC[C@]12O`, which Potency is on record?
**A.** inactive

**Q.** How did the Potency turn out when `C[C@]12CC[C@H](O)CC1=CC[C@@H]1C2CC[C@]2(C)[C@@H](C3=CC(=O)OC3)CC[C@]12O` (stereo not given in full) was run?
**A.** inactive

**Q.** For `C[C@]12CCC(=O)C=C1CC[C@@H]1[C@@H]2[C@@H](O)C[C@]2(C)C(=O)CC[C@@H]12`, which Potency is on record?
**A.** inactive

**Q.** For `N#Cc1ccc(N2CCN(C(=O)COc3ccc4[nH]cc(CCN)c4c3)CC2)cc1`, which Potency is on record?
**A.** inactive

**Q.** For `c1cncc(OC[C@@H]2CCN2)c1`, which Potency is on record?
**A.** inactive

**Q.** How did the Potency turn out when `COc1ccsc1CNCC[C@@]1(c2ccccn2)CCOC2(CCCC2)C1` was run?
**A.** inactive

**Q.** With `CC1=CC2(O)/C=C/C(C)(O)C(O)C(O)/C=C/C(=O)OC23C(=O)NC(CC(C)C)C3C1C` (stereo not given) as the compound, how does the Potency read?
**A.** inactive

**Q.** With `CNc1ccc2oc(C[C@H]3O[C@@]4(CC[C@H]3C)O[C@H](C(C)C(=O)c3ccc[nH]3)[C@H](C)C[C@H]4C)nc2c1C(=O)O` (stereo not given in full) as the compound, how does the Potency read?
**A.** 11.2 µM (active)

**Q.** `CC(C)(NC(=O)[C@@H](N)Cc1ccc(O)cc1)C(=O)N[C@@H](Cc1cc2ccccc2[nH]1)C(=O)N[C@@H](Cc1ccccc1)C(=O)O` (H-Y[Aib][Ala(indol-2-yl)]F-OH) was tested. Which activity change, negative = inhibition did it give?
**A.** 11.5% [at 19.1 µM] (inactive)

**Q.** With `Cc1sc2c(c1C)C(c1ccc(Cl)cc1)=N[C@@H](CC(N)=O)c1nnc(C)n1-2` as the compound, how does the Potency read?
**A.** inactive

**Q.** With `CCC(C)C1NC(=O)C2CCCN2C(=O)C(CC(C)C(=O)O)OC(=O)CCNC(=O)C(C)N(C)C(=O)C(C(C)C)N(C)C1=O` (stereo not given) (cyclo([X5]PI[NMeV][NMeA][βAla]); configuration not given here) as the compound, how does the Potency read?
**A.** inactive

**Q.** How did the Potency turn out when `CCCCCn1cc(C(=O)Oc2cccc3cccnc23)c2ccccc21` was run?
**A.** inactive

**Q.** `COc1cc(O)c2c(c1)CCC[C@@H](O)[C@H](O)C(=O)/C=C\C[C@H](C)OC2=O` was tested. Which Potency did it give?
**A.** inactive

**Q.** For `CO[C@H]1C[C@H](O[C@H]2CC[C@]3(C=O)[C@H]4CC[C@]5(C)[C@@H](C6=CC(=O)OC6)CC[C@]5(O)[C@@H]4CC[C@]3(O)C2)O[C@H](C)[C@H]1O`, which Potency is on record?
**A.** inactive

**Q.** `CC(O)(c1ccccc1)C(Cc1ccc(Cl)cc1)n1cncn1` (stereo not given) was tested. Which Potency did it give?
**A.** inactive

**Q.** Which Potency does the source give for `CC(=O)N1N=C(c2ccc(N)cc2)c2cc3c(cc2C[C@H]1C)OCO3` here?
**A.** inactive

**Q.** For `CO[C@@H]1C[C@H](O[C@H]2CC[C@@]3(C)C(CCC4C3CC[C@]3(C)[C@@H](C5=CC(=O)OC5)[C@@H](OC(C)=O)CC43O)C2)O[C@H](C)[C@@H]1O[C@H]1O[C@H](CO[C@@H]2O[C@H](CO)[C@@H](O)[C@H](O)[C@H]2O)[C@@H](O)[C@H](O)[C@H]1O` (stereo not given in full), which Potency is on record?
**A.** inactive

From PubChem BioAssay (NCATS)
